# From PubChem
# tim23-1 inh – tim23-1 yeast growth inhibition; actives 1.3% (n = 330,000); S. cerevisiae tim23-1 growth, BacTiter-Glo luminescence, 24 h; inhibition, % at 20 µM;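 active means growth inhibition of the mutant yeast at or above 50%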;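 further: temperature-sensitive mutant grown at 25 °C; plate controls were DMSO-treated mutant yeast for no effect and medium wells lacking yeast for full effect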
# SUMO Mot1 rescue – inhibitors of SUMOylation pathway: yeast Mot1-301 growth rescue; growth rescue, % at 18.8 µM; S. cerevisiae Mot1-301 growth rescue, ATP luminescence, 38.5C; percent above DMSO median, 100 means doubled; actives 1% (n = 320,000);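 active means every valid replicate shows activation above 250% relative to neutral control wells; inactive means the rest, any valid replicate at or below 250%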;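 further: OY570 slx delta 5 strain wells were the positive control but not used for scaling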
# TIM10 inh – inhibits growth of TIM10 yeast strain; inhibition, % at 10 µM; actives 1.4% (n = 330,000); S. cerevisiae TIM10 strain growth, BacTiter-Glo luminescence, 24 h; AID 463195;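 active means inhibition of 40% or more at the single tested concentration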;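 further: wild-type TIM10 isogenic control strain grown at permissive 25 °C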
# tim10-1 inh – inhibits growth of tim10-1 mutant yeast | actives 2.2% (n = 330,000) | inhibition, % at 20 µM | S. cerevisiae tim10-1 ts strain growth, BacTiter-Glo, 24 h;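 active means inhibition of at least 40%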;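 further: mutant grown at 25 °C; 0% = DMSO wells with yeast and 100% = wells holding no yeast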
# PfHsp90 yeast 2 – inhibits growth of yeast expressing Plasmodium falciparum Hsp90; S. cerevisiae expressing PfHsp90, BacTiter-Glo ATP, 48 h; yeast lacking PDR1 and PDR3 efflux regulators; inhibition, % at 9.4 µM; actives 0.32% (n = 310,000); AID 504621;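 active means every replicate shows inhibition above about 80%, whatever the replicate mean, limit read from the data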;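 further: 0% = DMSO neutral controls and 100% = 20 µM radicicol positive controls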
# tim10-1 conf – tim10-1 yeast growth inhibition, confirmed; shares compounds with tim10-1 inh; S. cerevisiae tim10-1 ts strain growth, BacTiter-Glo, 24 h; inhibition, % at 20 µM; actives 56% (n = 7,400); AID 463213;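 active means inhibition of yeast growth at or above a set limit in either of two repeat tests at 20 µM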;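 further: tim10-1 mutant grown at permissive 25 °C to find synthetic lethal compounds; 0% = DMSO yeast wells and 100% = medium wells without yeast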
# tim10 confirm – TIM10 yeast growth inhibition, confirmed. S. cerevisiae tim10 strain growth, BacTiter-Glo luminescence, 24 h. AID 463215. shares compounds with TIM10 inh. actives 63% (n = 4,600). inhibition, % at 10 µM;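 active means inhibition of yeast growth at or above a set limit in either of two replicates at 10 µM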;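 further: this counterscreen used the strain with wild-type TIM10; 0% = yeast with DMSO and 100% = medium wells lacking yeast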
# Active calls of the source: *; . = no result given. The list is not random: actives were taken first. Their share in the collection is about 4.4%.
SMILES,tim23-1 inh,SUMO Mot1 rescue,TIM10 inh,tim10-1 inh,PfHsp90 yeast 2,tim10-1 conf,tim10 confirm
CC(C)c1ccc(/C=C(\c2nc3ccccc3[nH]2)S(=O)(=O)c2ccccc2)cc1,45,83,46*,54*,-9,47*,37*
Cc1ccsc1C1Nc2ccccc2-c2nc3ccccc3n21 (centres undefined),50,34,54*,51*,5,39*,-16
O=C(c1ccc(N2CCCC2=O)cc1)N1CCN(c2ccccc2)CC1,5,164,12,20,-5,.,.
O=C(N/N=C/c1ccc([N+](=O)[O-])o1)c1cc2ccccc2o1,40,4,45*,59*,3,56*,79*
O=C(/C=C/c1ccc2c(c1)OCO2)c1ccco1,24,27,22,17,7,.,.
COc1cc(OC)cc(C(=O)NNC(=O)c2ccccn2)c1,-16,6,1,19,-2,.,.
CCOC(=O)N1CCN(S(=O)(=O)c2ccc(C(=O)N(CCN(CC)CC)c3nc4ccc(C)cc4s3)cc2)CC1,31,4,40,48*,-23,35*,14
O=C1NC[C@H](Cc2ccc(O)cc2)N(CC2CCCCC2)C1=O,11,73,-10,1,-12,.,.
COc1ccc(OCC(=O)Nc2ccc(N3CCN(C(=O)c4ccccc4)CC3)c(Cl)c2)cc1,40,-28,44*,60*,19,58*,57*
CCN(CC(=O)Nc1c(F)cccc1F)C(=O)c1cc([N+](=O)[O-])ccc1N1CCCCC1,15,-18,11,17,-31,.,.
Cc1ccc(NC(=O)Cn2c(=O)ccn(Cc3ccccc3)c2=O)cc1S(=O)(=O)N1CCOCC1,.,.,.,.,0,.,.
CC(C)[C@H](NC(=O)OC(C)(C)C)c1nnc(S(=O)(=O)Cc2c(F)cccc2Cl)o1,36,49,71*,61*,-43,64*,64*
Cc1ccc(S(=O)(=O)N[C@@H](CC(C)C)C(=O)N2CCC(C(=O)N[C@@H](Cc3ccccc3)C(=O)O)CC2)cc1,13,-2,5,0,25,.,.
O=C(Nc1nc2c(F)c(F)c(F)cc2s1)c1ccco1,16,0,22,10,10,.,.
Cc1nn(C)c(C(=O)NC(=S)Nc2ccc([N+](=O)[O-])cc2)c1Cl,50,.,41*,52*,6,40*,28
C=CCn1c(O)c(N=NC(=S)Nc2ccccc2F)c2ccccc21,14,.,46*,47*,-125,44*,29
CC(C)Oc1ccc(CCC(=O)NNC(=O)CCC(=O)O)cc1,12,-20,-11,10,-2,.,.
O=c1ccc2cc(S(=O)(=O)N3CCN(c4cc(Cl)ccc4Cl)CC3)ccc2o1,25,2,42*,42*,.,24,39*
COc1cc2c(C#N)c(N3CCN(C)CC3)nc(N)c2c(N)n1,-4,.,-16,25,20,.,.
O=C1C2CCCN2C(=S)N1c1cc(Cl)ccc1Cl (centres undefined),16,.,-11,5,11,.,.
CC(=O)Nc1sc(C)c(C)c1C(=O)OCC(=O)N(CC(C)C)c1c(N)n(Cc2ccccc2)c(=O)[nH]c1=O,2,-5,5,4,.,.,.
NC(=S)Nc1cccc2cc3ccccc3cc12,44,11,40*,40*,7,26,32*
CCOC(=O)C1Nc2c(F)cc(C)cc2C2c3ccccc3CC12 (centres undefined),47,-20,46*,49*,-16,55*,59*
C=CCn1cccc(C(=O)Nc2ccc(N(C)C)cc2)c1=O,15,-3,9,5,-8,.,.
CCC(=O)Nc1cccc(C(=O)/C=C/c2ccc(F)cc2)c1,32,-16,47*,48*,7,43*,22
SMILES,tim23-1 inh,SUMO Mot1 rescue,TIM10 inh,tim10-1 inh,PfHsp90 yeast 2,tim10-1 conf,tim10 confirm
CCOC(=O)c1ccc2[nH]c3c(c2c1)CCCC3O (centres undefined),24,7,5,23,-5,.,.
O=C(NC(=S)Nc1ccccc1N1CCCCC1)c1cccs1,41,-10,52*,43*,-47,34*,61*
O=C(NCc1ccco1)c1csc(Nc2ccccc2Cl)n1,39,172,42*,52*,.,43*,30*
Cc1nc2ccccn2c1C(=O)/C=C/c1ccc(F)cc1,37,4,40*,49*,.,37*,43*
CCCCC(=O)Nc1ccc(C2C(=O)c3ccccc3C2=O)cc1,15,28,-18,-5,9,.,.
O=C(Nc1ccc(Cl)c(Cl)c1)C1=Cc2ccccc2OC1,44,.,50*,40*,20,53*,60*
COc1ccccc1N1CCN(C(=O)c2sc3nc(-c4ccc(F)cc4)cn3c2C)CC1,43,1,40,66*,-38,58*,51*
COc1ccc2cc3cc(C(=O)NCCN4CCN(c5ccccc5F)CC4)oc3nc2c1,15,-9,79*,71*,-25,63*,-9
C[C@H](CO)N1C[C@H](C)[C@@H](CN(C)C(=O)Nc2ccc(C(F)(F)F)cc2)Oc2ccc(NC(=O)CCC(F)(F)F)cc2C1=O,5,-4,1,1,17,.,.
COc1ccc(NC(=O)c2cccc(N3C(=O)C4C5C=CC(C6CC56)C4C3=O)c2)cc1 (centres undefined),16,-14,3,29,7,.,.
COc1ccccc1CNC(=O)CN(C)S(=O)(=O)c1ccc(Br)s1,14,-2,-11,14,4,.,.
CC1(C)CC2CC(C)(CN2C(=S)NC(=O)c2ccccc2Cl)C1 (centres undefined),48,19,42*,41*,13,32*,10
CCOC(=O)C1=NN(c2ccccc2C)C2=NC(C)=C(C(=O)OC)C(c3cccs3)N12 (centres undefined),37,159,42*,41*,.,18,20
COc1ccc(OC)c(NC(=O)CN2C(=O)NC(C)(c3ccc4c(c3)OCCO4)C2=O)c1 (centres undefined),22,-11,11,15,-15,.,.
CCc1ccc(NC(=O)CN(c2ccc(OC)cc2)S(=O)(=O)c2c(C)nn(C)c2C)cc1,23,10,8,26,-2,.,.
C#CCN(C[C@@H](CC(C)C)NC(=O)OC(C)(C)C)S(=O)(=O)c1ccc(Br)cc1F,.,.,.,.,1,.,.
O=C(CN1C(=O)C2C3CC(C(Br)C3Br)C2C1=O)Nc1ccc(C(=O)O)cc1 (centres undefined),-6,-9,-13,-9,-8,.,.
COc1ccccc1C/C(N)=N/OC(=O)COc1cccc(C)c1,21,-2,51*,43*,-3,22,-18
O=C(COC(=O)c1ccc([N+](=O)[O-])s1)NCc1ccc(F)cc1,23,13,64*,45*,-8,17,-9
COc1ccc2[nH]cc(/C=C/C(=O)c3ccccc3)c2c1,37,1,71*,61*,21,52*,74*
COc1ccc(S(=O)(=O)NC2CC(=O)N(c3cccc(F)c3)C2)cc1OC (centres undefined),-4,6,-7,3,.,.,.
